Experimental data published in PubChem BioAssay (NCATS).
Results filed as inconclusive are left out. Active and inactive are the calls of the source. Unless noted, calls come from the whole dose curve; as a rule, active = well fitted curve in the direction sought with a large enough effect; inconclusive = small, poorly fitted or top-dose-only effect, or another doubt; inactive = no such curve, though single readings can be large; an effect the other way counts as inactive or inconclusive.

Key:
[1] = qHTS for Inhibitors of Plasmodium falciparum (DD2) proliferation (AID 504314);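 note: parasite DNA measured by SYBR Green fluorescence after red cell lysis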
Outline: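 Erythrocytes infected with P. falciparum (0.3% parasitemia, 2.5% hematocrit final) were incubated with compounds for 72 h at 37C, 5% CO2. Parasite DNA was detected by SYBR Green I fluorescence after saponin/Triton lysis, normalized to artemisinin (0.29 uM) and DMSO controls.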

[2] = qHTS for Inhibitors of Plasmodium falciparum (GB4) proliferation (AID 504315); note: nearly all actives have a fitted effect of over 50% in size
Outline: (§1)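 Erythrocytes infected with P. falciparum line (0.3% parasitemia, 2.5% hematocrit final) incubated with compounds 72 h at 37 °C, 5% CO2; SYBR Green lysis buffer added, fluorescence read next day. Normalized to 0.29 uM artemisinin and DMSO.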

[3] = qHTS for Inhibitors of Plasmodium falciparum (7G8) proliferation (AID 504316); note: series mostly up to about 6.7 µM; nearly all actives have a fitted effect of over 65% in size
Outline: as §1

[4] = qHTS for Inhibitors of Plasmodium falciparum (HB3) proliferation (AID 504318); note: nearly all actives have a fitted effect of over 60% in size
Outline: as §1

[5] = qHTS for Inhibitors of Plasmodium falciparum (CP250) proliferation (AID 504320)
Outline: as §1

[6] = target: Glucocorticoid receptor (Homo sapiens) (UniProt P04150); experiment: GR-GFP Redistribution (AID 450;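 active = compounds whose dose series gives a full or clear partial fitted curve of increased nuclear translocation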; note: potency is the fitted concentration of half-maximal effect); conditions: U2OS GR-GFP nuclear translocation, laser cytometry, 2 h
Sequence of Glucocorticoid receptor (Homo sapiens) (P04150 whole entry, looked up, the tested form may be a part): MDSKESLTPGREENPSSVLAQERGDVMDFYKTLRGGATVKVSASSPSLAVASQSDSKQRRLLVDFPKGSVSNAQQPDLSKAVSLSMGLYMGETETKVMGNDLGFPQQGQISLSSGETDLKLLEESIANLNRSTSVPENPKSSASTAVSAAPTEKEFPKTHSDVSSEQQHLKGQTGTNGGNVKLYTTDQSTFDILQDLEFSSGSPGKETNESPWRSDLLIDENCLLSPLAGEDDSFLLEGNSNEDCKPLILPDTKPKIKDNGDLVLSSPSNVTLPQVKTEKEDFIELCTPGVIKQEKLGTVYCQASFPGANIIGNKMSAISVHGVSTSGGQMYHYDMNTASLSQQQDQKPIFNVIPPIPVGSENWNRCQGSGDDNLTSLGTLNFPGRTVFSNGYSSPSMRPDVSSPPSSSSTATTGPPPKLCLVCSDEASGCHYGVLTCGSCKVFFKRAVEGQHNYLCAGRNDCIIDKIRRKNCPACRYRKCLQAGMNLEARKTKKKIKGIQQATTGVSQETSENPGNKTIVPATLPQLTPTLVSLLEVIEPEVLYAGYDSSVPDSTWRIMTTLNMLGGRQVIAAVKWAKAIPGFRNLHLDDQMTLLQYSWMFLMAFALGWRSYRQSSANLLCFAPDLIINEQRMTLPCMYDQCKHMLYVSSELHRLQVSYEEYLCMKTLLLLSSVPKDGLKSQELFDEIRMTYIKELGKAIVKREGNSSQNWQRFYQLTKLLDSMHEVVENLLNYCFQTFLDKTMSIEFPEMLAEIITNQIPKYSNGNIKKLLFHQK

[7] = target: Glucocorticoid receptor (Homo sapiens) (UniProt P04150); experiment: GR-EFC Redistribution (AID 451; calls by dose curve; note: potency is the fitted concentration of half-maximal effect); conditions: CHO-K1 GR-EFC translocation, beta-gal luminescence, 2 h
Outline: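 Translocation of GR-ED fusion to nuclear EA restores b-gal, read by luminescence after 1 h room-temperature detection. Engineered CHO-K1 biosensor cells, 1,000/well, exposed 2 h at 37 C to titrations up to 46 uM final.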

[8] = target: Mitogen-activated protein kinase 10 (Mus musculus) (UniProt Q61831); experiment: JNK3 AlphaScreen Assay (AID 530; active = well fitted curve in either direction with a large enough effect, not every such curve was filed as active;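 note: kinase came from lysate of stimulated human HepG2 cells; signal reports phosphorylation of biotinylated GST-cJun 1-79 at Ser73 with 10 µM ATP; series mostly up to about 57 µM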)
Outline: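 Room-temperature AlphaScreen kinase assay; pre-activated HepG2 lysate as JNK3 source, biotin-GST-cJun(1-79) substrate, 10 uM ATP, compound 15 min preincubation.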

[9] = target: Ubiquitin carboxyl-terminal hydrolase 1 (Homo sapiens) (UniProt O94782); experiment: Inhibitors of USP1/UAF1: Pilot qHTS (AID 504865);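 note: rhodamine fluorescence freed from ubiquitin-rhodamine substrate followed over time; top concentration of the series differs between compounds; nearly all actives have a fitted effect of over 35% in size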
Sequence of Ubiquitin carboxyl-terminal hydrolase 1 (Homo sapiens) (O94782 whole entry, looked up): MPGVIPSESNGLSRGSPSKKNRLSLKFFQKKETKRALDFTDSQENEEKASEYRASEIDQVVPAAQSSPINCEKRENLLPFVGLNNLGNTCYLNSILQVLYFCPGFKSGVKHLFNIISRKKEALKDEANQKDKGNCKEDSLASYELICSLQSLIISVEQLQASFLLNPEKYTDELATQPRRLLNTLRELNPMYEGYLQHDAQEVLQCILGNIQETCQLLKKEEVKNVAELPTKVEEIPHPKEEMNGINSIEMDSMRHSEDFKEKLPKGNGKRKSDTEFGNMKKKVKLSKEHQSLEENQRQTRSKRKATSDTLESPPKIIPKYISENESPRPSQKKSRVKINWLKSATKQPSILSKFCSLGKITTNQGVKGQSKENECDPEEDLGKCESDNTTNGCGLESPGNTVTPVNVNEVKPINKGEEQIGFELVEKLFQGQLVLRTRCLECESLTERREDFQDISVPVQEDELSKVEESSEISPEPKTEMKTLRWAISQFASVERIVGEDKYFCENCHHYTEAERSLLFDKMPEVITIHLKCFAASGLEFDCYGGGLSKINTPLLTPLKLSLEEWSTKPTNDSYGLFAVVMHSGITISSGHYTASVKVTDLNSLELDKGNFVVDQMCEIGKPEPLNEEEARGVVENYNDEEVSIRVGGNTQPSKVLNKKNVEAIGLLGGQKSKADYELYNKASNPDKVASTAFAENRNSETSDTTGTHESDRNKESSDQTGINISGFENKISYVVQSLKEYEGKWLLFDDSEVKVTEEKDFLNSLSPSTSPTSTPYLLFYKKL
Outline: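 Kinetic fluorescence assay: 1nM USP1/UAF1, 15 min compound preincubation, then 150nM Ub-Rho; 480/540 nm.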

[10] = target: DNA dC->dU-editing enzyme APOBEC-3G (Homo sapiens) (UniProt Q9HC16); experiment: qHTS for inhibitors of Vif-A3G interactions: Validation (AID 588379)
Sequence of DNA dC->dU-editing enzyme APOBEC-3G (Homo sapiens) (Q9HC16 whole entry, looked up): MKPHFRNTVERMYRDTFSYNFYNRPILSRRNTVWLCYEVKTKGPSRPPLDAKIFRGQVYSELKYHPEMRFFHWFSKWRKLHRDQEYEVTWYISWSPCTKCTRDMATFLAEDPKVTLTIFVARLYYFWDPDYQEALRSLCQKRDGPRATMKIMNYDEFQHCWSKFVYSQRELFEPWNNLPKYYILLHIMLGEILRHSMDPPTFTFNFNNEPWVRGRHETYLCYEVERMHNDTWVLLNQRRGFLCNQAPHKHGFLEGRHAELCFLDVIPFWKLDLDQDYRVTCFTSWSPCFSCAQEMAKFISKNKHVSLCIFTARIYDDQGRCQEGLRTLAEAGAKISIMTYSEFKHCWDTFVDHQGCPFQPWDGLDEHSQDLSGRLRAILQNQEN
Outline: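 HeLa cells stably expressing Vif and A3G-eYFP, 700 cells/well, incubated overnight at 37 deg C, then exposed to compound overnight at 37 deg C. Inhibition of Vif-mediated degradation read as increased yellow fluorescence (Ex 488/Em 500-530) by laser-scanning cytometry.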

Measured: Potency

CC(C)CON=C1C[C@@H](O)[C@@H](O)[C@@H]2[C@H]3C(=O)N(c4ccc(F)cc4F)C(=O)[C@@H]3CC[C@H]12
inactive: [1] | [2] | [3] | [4] | [5]

N=C(C[C@@H](O)COc1ccccc1-c1ccccc1)N1CCCCC1
inactive: [6] > 46 µM | [7] > 46 µM | [8] | [9] | [10]

COC(=O)C1=C(C)[C@@H](O)[C@@H](C)[C@](C)(c2cc(OC)c(C)c(OC)c2COc2ccccc2)O1
inactive: [1] | [2] | [3] | [4] | [5]

COc1ccc(COC(=O)NN=C2C[C@@H](O)[C@@H](O)[C@@H]3[C@H]4C(=O)N(Cc5ccc6c(c5)OCO6)C(=O)[C@@H]4CC[C@H]23)cc1
inactive: [1] | [2] | [3]

C=COC[C@@H]1CN2[C@H](c3ccc(Br)cc3)[C@H](C)CC[C@H]2C(=O)O1
inactive: [1] | [2] | [3] | [4] | [5]

COc1ccc2c(c1)C(=O)[C@@H](OC(=O)Nc1cc(OC)c(OC)c(OC)c1)[C@H](c1ccc(OC)c(Br)c1)O2
inactive: [1] | [2] | [3] | [4]

C=CCN1c2ccccc2[C@]23CCC(=O)N(CC4CC4)C2=NC(C(=O)OC)=C(C(=O)OC)[C@H]13
inactive: [1] | [2] | [3] | [4] | [5]

O=C(NN=C1C[C@@H](O)[C@H](O)[C@H]2[C@@H]3C(=O)N(C[C@@H]4CCCO4)C(=O)[C@@H]3CC[C@@H]12)OCc1ccccc1
inactive: [1] | [2] | [3] | [4] | [5]

COc1cc2c(cc1OC)C1OC(c3ccsc3)(C2)Oc2cc(C)oc(=O)c21 (stereo unspecified)
inactive: [1] | [2] | [3] | [4] | [5]

CCN1C(=O)[C@@H]2[C@H]3[C@H](O)[C@H](O)CC(=NOC[C@@H](C)[C@H](OCc4ccccc4)C(C)C)[C@@H]3CC[C@H]2C1=O
inactive: [1] | [2] | [3] | [4] | [5]

C=C[C@H](C)[C@](C)(O)c1ccccc1
inactive: [1] | [2] | [3] | [4] | [5]

C=C(C(C)=O)C(O)c1ccc(Cl)cc1 (stereo unspecified)
inactive: [1] | [2] | [3] | [4] | [5]

COC[C@@H](O)[C@H]1OCc2ccccc2[C@H]1C=Cc1ccccc1
inactive: [1] | [2] | [3] | [4] | [5]

CC(CCC(=O)OC[C@H]1O[C@H](C#Cc2ccccc2)C=C[C@H]1Oc1ccc(C)cc1)=NOC[C@@H](O)[C@H]1O[C@@H]2OC(C)(C)O[C@H]2[C@@H]1O
inactive: [1] | [2] | [3] | [4]
